Several values for one entry are separate records, joined by “and”; a condition that tells them apart may be missing. Identical values can stand only once. Compounds without any hit were thinned out: in the full panel of roughly 79,000, 15% have a hit. Some structures have more than one record in an assay (separate samples or runs), and their calls can disagree. Activity calls are given as the source filed them. Cut-off read from the data, not from the text of the source: active = growth inhibition above about 70%; inactive = the rest.
Columns and labels:
[1] = NCI Yeast Anticancer Drug Screen. Data for the rad50 strain (AID 155);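 note: 0% = growth of vehicle-only cultures of the same strain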; conditions: S. cerevisiae rad50 strain growth inhibition, stronger effect = higher value
Summary of the method: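 A DNA repair-deficient yeast mutant serves as the test organism; compound-induced growth inhibition is calculated against vehicle-treated cells.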

[2] = NCI Yeast Anticancer Drug Screen. Data for the mec2-1 strain (AID 157); conditions: S. cerevisiae mec2-1 strain, stronger effect = higher value
Summary of the method: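 Vehicle-treated cultures served as reference for growth inhibition of compound-exposed mec2-1 yeast.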

[3] = NCI Yeast Anticancer Drug Screen. Data for the sgs1 mgt1 strain (AID 161);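 note: 0% = growth of cultures given vehicle only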; conditions: S. cerevisiae sgs1 mgt1 strain, stronger effect = higher value
Summary of the method: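 Genetically altered yeast, compound exposure, growth inhibition relative to vehicle.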

[4] = NCI Yeast Anticancer Drug Screen. Data for the cln2 rad14 strain (AID 165);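 note: 0% = growth equal to vehicle treated cultures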; conditions: S. cerevisiae cln2 rad14 strain, stronger effect = higher value
Summary of the method: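 Each compound was tested on cln2 rad14 yeast. Inhibition of growth was calculated against vehicle-exposed controls.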

[5] = NCI Yeast Anticancer Drug Screen. Data for the bub3 strain (AID 167); conditions: S. cerevisiae bub3 mutant strain, stronger effect = higher value
Summary of the method: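 Inhibition values come from growth of compound-treated mutant yeast normalised to vehicle-treated controls.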

[6] = NCI Yeast Anticancer Drug Screen. Data for the mlh1 rad18 strain (AID 175); conditions: S. cerevisiae mlh1 rad18 strain growth inhibition, stronger effect = higher value
Summary of the method: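 Vehicle-treated cultures served as the reference for growth inhibition in a yeast strain carrying DNA damage repair alterations exposed to each compound.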

[7] = at 5.0 µM (retest, dose inferred, filed as 0.5)
[8] = at 50.0 µM (retest, dose inferred, filed as 5.0)

SMILES	growth inhibition [1, 7]	growth inhibition [1, 8]	growth inhibition ([1]; at 50.0 µM)	growth inhibition [2, 7]	growth inhibition [2, 8]	growth inhibition ([2]; at 50.0 µM)	growth inhibition [3, 7]	growth inhibition [3, 8]	growth inhibition ([3]; at 50.0 µM)	growth inhibition [4, 7]	growth inhibition [4, 8]	growth inhibition ([4]; at 50.0 µM)	growth inhibition [5, 7]	growth inhibition [5, 8]	growth inhibition ([5]; at 50.0 µM)	growth inhibition [6, 7]	growth inhibition [6, 8]	growth inhibition ([6]; at 50.0 µM)
OC1CCCC[CH]1[Hg][Cl] (centres undefined)	99% (active)	99% (active)	99.3% (active)	100% (active)	100% (active)	99.7% (active)	100% (active)	100% (active)	49.2% (inactive)	99% (active)	99% (active)	99.3% (active)	100% (active)	100% (active)	99.3% (active)	100% (active)	100% (active)	99.5% (active)
CS/C([S-])=N/N=C(C)C.CS/C([S-])=N/N=C(C)C.[Ni+2]	34% (inactive)	94% (active)	93.8% (active)	19% (inactive)	96% (active)	57% (inactive)	28% (inactive)	97% (active)	83.7% (active)	11% (inactive)	89% (active)	-13.8% (inactive)	72% (active)	96% (active)	79.8% (active)	72% (active)	97% (active)	74.8% (active)
COC1=C(N2CC2)C(=O)C(OC)=C(N2CC2)C1=O	95% (active)	97% (active)	98.3% (active)	95% (active)	98% (active)	97.8% (active)	90% (active)	97% (active)	98.2% (active)	91% (active)	98% (active)	98.8% (active)	49% (inactive)	98% (active)	97.1% (active)	96% (active)	98% (active)	97.6% (active)
CC1(C)OCC(COC(=O)C=[N+]=[N-])O1 (centres undefined)	0% (inactive)	-10% (inactive)	2.75% (inactive)	0% (inactive)	-7% (inactive)	0.75% (inactive)	11% (inactive)	-4% (inactive)	-7.5% (inactive)	-3% (inactive)	-14% (inactive)	-6.95% (inactive)	2% (inactive)	-3% (inactive)	-2.25% (inactive)	-2% (inactive)	-14% (inactive)	42.5% (inactive)
CC12CCC(O)CC1CCC1C2CCC2(C)C(C(=O)CC(O)C(F)(F)F)CCC12 (centres undefined)	4% (inactive)	62% (inactive)	84.5% (active)	8% (inactive)	43% (inactive)	65.8% (inactive)	-9% (inactive)	62% (inactive)	67.5% (inactive)	-7% (inactive)	66% (inactive)	71.2% (active)	-15% (inactive)	57% (inactive)	84% (active)	0% (inactive)	63% (inactive)	85.7% (active)
N#C[S-].[Ce+3].c1ccc(-c2ccccn2)nc1.c1ccc(-c2ccccn2)nc1.c1ccc(-c2ccccn2)nc1	63% (inactive)	98% (active)	91.5% (active)	43% (inactive)	99% (active)	94% (active)	51% (inactive)	99% (active)	92.9% (active)	31% (inactive)	93% (active)	91.5% (active)	55% (inactive)	98% (active)	92.3% (active)	63% (inactive)	98% (active)	91.4% (active)
CCN(CCCl)c1ccc(/C=C/C2=[N+](C)c3ccccc3C2(C)C)c(C)c1	-5% (inactive)	98% (active)	62% (inactive)	-1% (inactive)	99% (active)	98.2% (active)	-8% (inactive)	98% (active)	96.8% (active)	-4% (inactive)	97% (active)	71.5% (active)	-6% (inactive)	99% (active)	99.2% (active)	-1% (inactive)	98% (active)	60.8% (inactive)
O=c1c[n+](-c2ccc[nH+]c2)[nH]o1.[Cl][Hg][Cl]	99% (active)	99% (active)	99.3% (active)	100% (active)	100% (active)	99.5% (active)	100% (active)	100% (active)	99.5% (active)	99% (active)	99% (active)	99.3% (active)	99% (active)	99% (active)	99.4% (active)	99% (active)	99% (active)	99.2% (active)
CC1C(=O)OCC1(C)O (centres undefined)	1% (inactive)	-2% (inactive)	-15.2% (inactive)	1% (inactive)	0% (inactive)	-11.7% (inactive)	-4% (inactive)	0% (inactive)	-5.55% (inactive)	1% (inactive)	0% (inactive)	0.75% (inactive)	2% (inactive)	2% (inactive)	46% (inactive)	4% (inactive)	3% (inactive)	-21.6% (inactive)
CC(=O)O[C@H]1C[C@@H]2OC3C=C(C)CCC3(C)[C@@]1(C)[C@@]21CO1 (some centres undefined)	99% (active)	99% (active)	92.5% (active) and 18.9% (inactive)	100% (active)	100% (active)	94.3% (active) and 1.7% (inactive)	99% (active)	99% (active)	94% (active) and 32.1% (inactive)	99% (active)	99% (active)	92.2% (active) and 6.4% (inactive)	99% (active)	99% (active)	92.7% (active) and 2.9% (inactive)	99% (active)	99% (active)	92.8% (active) and 17.9% (inactive)
C(=C/P(c1ccccc1)c1ccccc1)/P(c1ccccc1)c1ccccc1.C(=CP(c1ccccc1)c1ccccc1)P(c1ccccc1)c1ccccc1.[Pt]	61% (inactive)	78% (active)	84.4% (active)	38% (inactive)	92% (active)	90% (active)	33% (inactive)	92% (active)	82.7% (active)	36% (inactive)	82% (active)	86.2% (active)	56% (inactive)	89% (active)	86.8% (active)	41% (inactive)	91% (active)	83.4% (active)
CCC[CH2][Sn]1([CH2]CCC)[S]CC[N]1S(=O)(=O)c1ccc(C)cc1	79% (active)	98% (active)	91.8% (active)	85% (active)	99% (active)	94% (active)	77% (active)	99% (active)	92.6% (active)	62% (inactive)	97% (active)	91.5% (active)	88% (active)	98% (active)	92.3% (active)	88% (active)	97% (active)	92% (active)
O=C1CN2C(Cl)(Cl)C2(c2ccccc2)c2cc(Cl)ccc2N1CC1CC1 (centres undefined)	54% (inactive)	93% (active)	90.3% (active)	29% (inactive)	93% (active)	91.3% (active)	27% (inactive)	94% (active)	92.7% (active)	18% (inactive)	91% (active)	88.3% (active)	39% (inactive)	93% (active)	68.2% (inactive)	65% (inactive)	92% (active)	87.3% (active)
Sc1ccc(Cl)cc1	3% (inactive)	51% (inactive)	9.5% (inactive) and 52.4% (inactive)	2% (inactive)	37% (inactive)	10.7% (inactive) and 32.1% (inactive)	5% (inactive)	34% (inactive)	13.4% (inactive) and 26.1% (inactive)	-1% (inactive)	38% (inactive)	-45% (inactive) and 14.8% (inactive)	0% (inactive)	59% (inactive)	-33% (inactive) and 62.4% (inactive)	9% (inactive)	64% (inactive)	13.9% (inactive) and 31.5% (inactive)
Cc1cc([N+](=O)[O-])c(O)c([N+](=O)[O-])c1C	2% (inactive)	71% (active)	67.5% (inactive)	12% (inactive)	47% (inactive)	26.6% (inactive)	3% (inactive)	70% (active)	62.5% (inactive)	-42% (inactive)	34% (inactive)	45.4% (inactive)	11% (inactive)	58% (inactive)	63.2% (inactive)	-7% (inactive)	90% (active)	54.1% (inactive)
CC(Cc1ccccc1)N(C)Cc1ccc(-c2ccccc2)o1 (centres undefined)	27% (inactive)	91% (active)	31.2% (inactive)	7% (inactive)	75% (active)	34% (inactive)	14% (inactive)	94% (active)	63.6% (inactive)	16% (inactive)	88% (active)	14.6% (inactive)	6% (inactive)	96% (active)	20.6% (inactive)	12% (inactive)	91% (active)	81.3% (active)
CC(Br)CN1CCOCC1 (centres undefined)	91% (active)	97% (active)	94.2% (active)	25% (inactive)	98% (active)	96.8% (active)	58% (inactive)	94% (active)	67.7% (inactive)	14% (inactive)	66% (inactive)	12.8% (inactive)	-10% (inactive)	36% (inactive)	2.6% (inactive)	66% (inactive)	97% (active)	96.2% (active)
COc1cc(C=Nc2cc[c]([Hg][O]C(C)=O)cc2)ccc1O	4% (inactive)	23% (inactive)	99.5% (active)	-1% (inactive)	67% (inactive)	99.5% (active)	2% (inactive)	67% (inactive)	99.4% (active)	-4% (inactive)	22% (inactive)	99.3% (active)	3% (inactive)	75% (active)	99.3% (active)	0% (inactive)	56% (inactive)	99.3% (active)
